Values joined by “and” are separate entries in the source; they are usually repeats but may differ in a detail not shown here. Identical values can stand only once. The whole screen tested about 360,000 compounds, of which about 11,000 (3.1%) were called active. Not shown: some 2% with an inconclusive outcome. Cut-off read from the data, not from the text of the source: active = fluorescence intensity above about 16000; inconclusive = no clear call, values can overlap the other calls; inactive = below that. The sample as a whole holds a higher share of actives than the screen did.
experiment: counter-screen for toxin protease inhibitors: compound fluorescence, primary screen, artefact control for toxin protease inhibitor project, biochemical, multiplex microsphere, HTS (AID 624483); conditions: compound autofluorescence counterscreen, microsphere flow cytometry; hits give high values

Structure (SMILES)	fluorescence intensity
O=C(COc1ccc2oc3c(c2c1)CCCC3)Nc1ccccn1	3750 (inactive)
Cc1nccn1-c1ccc(NC(=O)[C@H]2O[C@@H](n3cnc4c(N)ncnc43)[C@H](O)[C@@H]2O)cc1	5940 (inactive)
CCCCc1nc(SCC(=O)Nc2nnc(C(C)C)s2)n[nH]1	5330 (inactive)
CC1Oc2ccccc2N(Cc2cccnc2)C1=O (configuration not stated)	22000 (active)
O=C(NCCS(=O)(=O)N1CCN(c2ccc(F)cc2)CC1)c1ccc2c(c1)OCO2	4110 (inactive)
COc1ccc(OC)c(NC(=O)C2(C)CCN2C(=O)Cc2ccccc2)c1 (configuration not stated)	3710 (inactive)
CCCCOC(=O)c1ccc(N2C(=O)CC(N3CCN(C/C=C/c4ccccc4)CC3)C2=O)cc1 (configuration not stated)	22500 (active)
CC(=O)C1=C(O)C(=O)N(c2ccc(S(N)(=O)=O)cc2)C1c1ccccc1F (configuration not stated)	2660 (inactive)
COCCn1nnnc1CN1CCC(NC(=O)Nc2cccc(OC)c2)CC1	24600 (active)
CCC(CC)C(=O)Nc1cccc(C(=O)N2CCCC2)c1	9330 (inactive)
Cc1ccccc1CN1CCN(C(=O)c2cccc(F)c2)CC1	2980 (inactive)
Cc1cccc(N(CC(=O)N2CCOCC2)S(C)(=O)=O)c1	8740 (inactive)
CC1COC2C(O1)N(S(C)(=O)=O)CCN2S(C)(=O)=O (configuration not stated)	25700 (active)
CN(Cc1ccc2nsnc2c1)Cc1nc(Cc2cccc(F)c2)no1	4550 (inactive)
N/C(=N\OC(=O)CC1CCCCC1)c1ccccc1	2550 (inactive)
COc1cccc(C(=O)NNC(=O)c2ccccc2Br)c1	16700 (active)
CC(C)N(C(=O)CSc1nc(COc2ccccc2)nc2ccccc12)C(C)C	3830 (inactive)
COc1ccc(C(O)c2nc(-c3ccc(OC)nc3)cs2)cc1 (configuration not stated)	3040 (inactive)
O=[N+]([O-])c1ccc(CN2CC(N3CCC(c4ccccc4)CC3)CS2(=O)=O)cc1 (configuration not stated)	4360 (inactive)
CN1C(=O)[C@H]2[C@@H](/C=C/c3ccccc3)N3C(=O)CN(Cc4ccc(-c5ccccc5)cc4)C(=O)[C@@]3(C)[C@H]2C1=O	3800 (inactive)
CCNc1nc(NC(C)C)nc(N2CC(=O)N(CC(=O)OCC)C2=N)n1	10500 (inactive)
COC(=O)c1ccc2nc(-c3ccc(OC)c(OC)c3)c(Cc3ccccc3)n2c1	4370 (inactive)
C=CCN(CC=C)S(=O)(=O)c1ccc(C(=O)Nc2nc3c(s2)CCc2ccccc2-3)cc1	11000 (inactive)
COc1ccc(C2CC(c3cccc(OC)c3)=NN2c2ccc(S(N)(=O)=O)cc2)cc1 (configuration not stated)	3270 (inactive)
c1ccc(C2CNCc3c2ccc2ccccc32)cc1 (configuration not stated)	10400 (inactive)

Structure (SMILES)	fluorescence intensity
COc1cccc(NC(=O)C2(C)CCN2Cc2ccccc2Cl)c1 (configuration not stated)	3880 (inactive)
COc1ccc(C)cc1NC(=O)NCc1ccccn1	2130 (inactive)
CNc1cncc(-c2cccc(C(=O)N3CCOCC3)c2)n1	3830 (inactive)
Cc1sc(NC(=O)c2ccc3ncsc3c2)c(C(N)=O)c1C	5240 (inactive)
CCn1c(SCC(=O)NNC(=O)c2ccc(OC)cc2)nnc1C(C)C	6340 (inactive)
Cc1ccc(F)c(S(=O)(=O)NC(=O)C2(C)CCN2C(=O)CCc2cccs2)c1 (configuration not stated)	3440 (inactive)
COc1ccccc1CNC(=O)C1CCN(c2nc3ccccc3o2)CC1	21300 (active)
CC(=O)Nc1ccc(S(=O)(=O)N2CCN(CCCOc3cc(C)ccc3C)CC2)cc1	11400 (inactive)
O=C(c1ccc(C(F)(F)F)cc1)N1CCC(=O)N([C@H](COCc2ccccc2)Cc2ccccc2)CC1	5850 (inactive)
CCCN(CCC)C(=S)Nc1cc(C(=O)OC)ccc1C(=O)OC	2240 (inactive)
CCn1c(CSc2nncn2-c2ccc(OC)cc2)nc2cc(S(=O)(=O)N(C)C)ccc21	20000 (active)
CCCc1nc(-c2ccccc2O)n(-c2ccccc2)n1	3640 (inactive)
COc1ncnc2c1N=C1CC(C)(C)CC(N)=C1S2	10000 (inactive)
CCOC(=O)C1=CC[C@@H](c2ccccc2)N(S(=O)(=O)c2ccc(C)cc2)[C@H]1c1ccc(CC)cc1	5350 (inactive)
OC(c1ccc(Cl)cc1)C(CN1CCOCC1)c1ccccc1 (configuration not stated)	3680 (inactive)
COc1ccc(S(=O)(=O)NC(=O)C2(C)CCN2C(=O)c2ccccc2CCc2ccccc2)cc1 (configuration not stated)	3970 (inactive)
Cc1ccc(CNC(=O)CCNS(=O)(=O)c2ccc(Br)s2)cc1	3440 (inactive)
C/C(COc1ccccc1)=N\NC(=O)c1nnn(-c2nonc2N)c1-c1ccc(C)cc1	2830 (inactive)
COc1ccccc1-n1cnc2cc(NS(=O)(=O)c3ccccc3)ccc21	3550 (inactive)
COc1ccc(-c2nc3cnccn3c2NC2CCCCC2)cc1-c1cccc(Cl)c1	6580 (inactive) and 3860 (inactive)
Cc1c(C)c2c(OCC(=O)N[C@@H](C(=O)O)c3ccccc3)cc3c(c2oc1=O)CCC(C)(C)O3	6410 (inactive)
Cc1nn(CC2CC2)c(=O)n1N(C)c1ncc(C(F)(F)F)cc1Cl	4280 (inactive)
O=C(CCC(=O)OCc1ccc(Cl)cc1)Nc1ccccc1	2700 (inactive)
O=S(=O)(NC1CC2CCC1C2)c1ccc(Cl)cc1 (configuration not stated)	3140 (inactive)
CC(C)(C)OC(=O)N1CCN(C(=O)c2[nH]c(C(F)(F)F)nc2-c2ccccc2)CC1	5720 (inactive)

Structure (SMILES)	fluorescence intensity
COc1ccc(Br)cc1CN(C)C(=O)C1CC(=O)N(C2CCCC2)C1 (configuration not stated)	3870 (inactive)
Cc1ccc(S(=O)(=O)N(Cc2cc3ccccc3[nH]c2=O)CC2CCCO2)cc1 (configuration not stated)	3240 (inactive)
CCCOc1ccc(F)cc1-c1cc(C(=O)NCc2ccc(F)cc2)[nH]n1	3970 (inactive)
COc1ccc(C(=O)C(C)OC(=O)c2cccc(S(=O)(=O)Nc3c(C)n(C)n(-c4ccccc4)c3=O)c2)cc1 (configuration not stated)	3490 (inactive)
CC(C)c1nc(-c2ccccn2)no1	21700 (active)
CCOC(=O)C1(S(=O)(=O)c2ccccc2)CCN(Cc2ccccc2)CC1	25000 (active)
O=S1(=O)CC(N2CCSCC2)CN1Cc1cn(Cc2cccc(Cl)c2)nn1 (configuration not stated)	5080 (inactive)
O=C(CN1CCN(c2ccc(F)cc2)CC1)Nc1cccc(C(F)(F)F)c1	2100 (inactive)
C[C@H](CO)N1C[C@H](C)[C@@H](CN(C)Cc2ccc(-c3ccccc3)cc2)Oc2ccc(NC(=O)Cn3cnnn3)cc2C1=O	3780 (inactive)
N=c1c2c3c(sc2nc2n1CCCCC2)CCCC3	2860 (inactive)
Cn1nnnc1SCC(=O)N1CCN(Cc2ccccc2)CC1	19800 (active)
CC(C)NC(=O)C1(C)CCCCN1Cc1cccc(C(F)(F)F)c1 (configuration not stated)	3020 (inactive)
O=C(CCCN1C(=O)c2ccccc2C1=O)Oc1ccc(Cl)cc1	2140 (inactive)
COC(=O)C(C)Oc1ccc2c(-c3cccc([N+](=O)[O-])c3)cc(=O)oc2c1 (configuration not stated)	21200 (active)
CC(C)(C)NS(=O)(=O)c1ccc(NC(=O)NC2CCCCC2)cc1	17000 (active)
N#C/C(=C\c1ccc(N2CCOCC2)o1)C(=O)N1CCOCC1	3190 (inactive)
COC(=O)c1ccc2nc(-c3ccc(F)cc3)c(Cc3ccc(C)cc3)n2c1	7460 (inactive)
O=C(CN1CCOCC1)N/N=C/c1ccc(-c2ccc(Br)cc2)o1	6290 (inactive)
Cc1[nH]c2ccccc2c1CCN(Cc1cccs1)C(=S)NC(C)(C)C	4220 (inactive)
CNC(=O)CN1C(=O)NC(c2ccccc2)(c2ccccc2)C1=O	4630 (inactive)
Cc1cc(C)c(NC(=S)N2CCCC2C(=O)O)c(C)c1 (configuration not stated)	2490 (inactive)
O=S(=O)(NC1CCCCC1)c1ccc(F)c2ccccc12	17400 (active)
COc1ccc(OCC(=O)NCCc2ccc(S(N)(=O)=O)cc2)cc1	19600 (active)
Cc1cc(=O)oc2cc(OC(C)C(=O)Nc3ccc(N4CCOCC4)cc3)ccc12 (configuration not stated)	22000 (active)
Cc1cc(Br)ccc1SCC(=O)OCC(=O)NCc1ccc2c(c1)OCO2	2190 (inactive)

Structure (SMILES)	fluorescence intensity
O=C(NC1CCCC1)C(c1ccccn1)N(C(=O)c1csnn1)C1CCCC1 (configuration not stated)	3210 (inactive)
COc1cccc(C(O)c2nc(-c3ccc(C)c(C)c3)cs2)c1 (configuration not stated)	3830 (inactive)
O=C1c2cccc3c([N+](=O)[O-])ccc(c23)C(=O)N1CC1CCCO1 (configuration not stated)	3530 (inactive)
CN(C)c1nccc(NCc2ccccc2)c1C#N	2510 (inactive)
CCOc1ccc(CCN2C(=O)C(=O)N([C@@H](CC(C)C)CN3CCC[C@H]3CN3C(=O)C(=O)NC[C@@H]3Cc3ccccc3)C[C@@H]2CC(C)C)cc1	4830 (inactive)
CCC(=O)N1CCCC1(C)C(=O)Nc1ccc2c(c1)CCN2C(C)=O (configuration not stated)	4080 (inactive)
O=C(CN1CCN(Cc2ccccc2)CC1)NC(c1ccccc1)c1ccccc1	4580 (inactive)
O=c1c2ccccc2nnn1CSc1nnnn1-c1ccccc1	16800 (active)
CCOC(=O)c1cnn(Cc2ccccc2Cl)c1N	24600 (active)
COc1ccc(-c2nc3cc(C)ccn3c2NC2CCCCC2)cc1SC1CCCCC1	20700 (active) and 26600 (active)
O=C1c2ccccc2C(O)N1Cc1ccccc1 (configuration not stated)	11200 (inactive)
COc1cc(C2C3C(=O)N(c4ccccc4)C(=O)C3ON2c2ccccc2)ccc1O (configuration not stated)	3690 (inactive)
CCCCSc1nnc(-c2ccc(C)cc2)o1	11000 (inactive)
Cc1[nH]c(C)c(S(=O)(=O)N2CCN(c3cccc(C(F)(F)F)c3)CC2)c1C(=O)N1CCCCC1	5140 (inactive)
CC(C)CNS(=O)(=O)c1ccc(CCC(=O)NCc2ccc(Cl)cc2)cc1	3570 (inactive)
CCOC(=O)c1cccc(NC(=O)CCc2c(C)nc3ncnn3c2C)c1	17600 (active)
CCC(C(=O)Nc1ncccn1)(C(F)(F)F)C(F)(F)F	3150 (inactive)
CC1(Oc2ccccc2-c2ccno2)CCN(Cc2ccc(-c3ccccc3)o2)C1 (configuration not stated)	3970 (inactive)
COc1ccc(CNC2CCCCC2)cc1	22800 (active)
CC(=O)c1nn(-c2ccccc2)c(=Nc2ccccc2)cc1C	4100 (inactive)
CCc1ccc2nc(Nc3ncc(C(C)=O)c(C)n3)nc(C)c2c1	3620 (inactive)
O=C(/C=C/[C@H]1O[C@@H](n2ccc(=O)[nH]c2=O)[C@H](O)[C@@H]1O)NCc1ccccn1	4540 (inactive)

Reference: PubChem BioAssay AID624483 (NMMLSC, 2012)
